# Activity calls are given as the source filed them.
# How the values were obtained:
# [1] = compounds binding Alexa647 anti-His antibody – biochemical, small-molecule microarray, 635 nm fluorescence, artefact control for SMM control protein annotation, primary screen (AID 1128); settings: higher = more signal;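 note: score merges feature fluorescence with signal-to-noise for each printed compound spot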
# [2] = tested on: Human papillomavirus type 1a E7 protein (residues 1-88); assay: HPV1a E7 small-molecule binders, primary screen, biochemical, small-molecule microarray, residues 1-88, 635 nm (AID 1129); settings: small-molecule microarray binding, fluorescence 635 nm; higher = more signal
# [3] = target: Focal adhesion kinase 1 (Homo sapiens) (UniProt Q05397); assay: PTK2 protein binding on printed compound slides – biochemical, small-molecule microarray, 635/667 nm fluorescence, BSA, DTT, primary screen (AID 1130); settings: 635 nm fluorescence, higher = more signal;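 note: composite of spot emission at 667 nm and signal to noise over triplicate slides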
# Chain of Focal adhesion kinase 1 (Homo sapiens) (Q05397 whole entry, looked up): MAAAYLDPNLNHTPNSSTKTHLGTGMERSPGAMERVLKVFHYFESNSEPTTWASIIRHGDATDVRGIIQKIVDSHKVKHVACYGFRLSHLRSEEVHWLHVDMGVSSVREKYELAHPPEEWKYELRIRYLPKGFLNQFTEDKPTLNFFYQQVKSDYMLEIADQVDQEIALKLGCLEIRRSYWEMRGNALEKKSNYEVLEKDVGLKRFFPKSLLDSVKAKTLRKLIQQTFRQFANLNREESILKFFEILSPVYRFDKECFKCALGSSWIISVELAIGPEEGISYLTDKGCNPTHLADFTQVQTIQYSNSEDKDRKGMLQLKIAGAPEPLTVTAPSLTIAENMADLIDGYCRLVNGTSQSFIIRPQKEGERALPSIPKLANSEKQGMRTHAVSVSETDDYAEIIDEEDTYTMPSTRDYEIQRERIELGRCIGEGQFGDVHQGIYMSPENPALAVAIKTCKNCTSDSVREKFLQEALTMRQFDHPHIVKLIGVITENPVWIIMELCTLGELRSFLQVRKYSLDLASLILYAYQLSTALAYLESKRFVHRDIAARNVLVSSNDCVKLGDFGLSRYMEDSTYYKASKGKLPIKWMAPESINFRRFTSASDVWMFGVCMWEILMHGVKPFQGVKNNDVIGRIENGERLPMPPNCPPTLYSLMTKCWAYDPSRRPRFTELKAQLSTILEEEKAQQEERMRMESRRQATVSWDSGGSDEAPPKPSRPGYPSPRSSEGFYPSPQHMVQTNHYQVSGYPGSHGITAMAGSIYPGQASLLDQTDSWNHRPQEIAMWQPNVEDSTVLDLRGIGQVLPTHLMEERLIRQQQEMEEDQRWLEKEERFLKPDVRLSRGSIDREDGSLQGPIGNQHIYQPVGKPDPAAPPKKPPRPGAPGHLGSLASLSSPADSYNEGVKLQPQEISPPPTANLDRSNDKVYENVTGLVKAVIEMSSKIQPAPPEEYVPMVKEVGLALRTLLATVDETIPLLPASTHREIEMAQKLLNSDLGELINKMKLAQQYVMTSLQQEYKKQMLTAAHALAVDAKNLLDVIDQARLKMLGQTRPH
# [4] = tested on: Fibrinogen (Alexa647-labelled); assay: Alexa647-fibrinogen binding to printed small molecules – biochemical, small-molecule microarray, 635/667 nm fluorescence, artefact control for SMM control-protein annotation, profiling panel (AID 1131); settings: fibrinogen-A647 binding fluorescence, higher = more signal;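 note: z-score merges 667 nm fluorescence with per-spot signal-to-noise over triplicate slides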
# [5] = target: Follistatin (Homo sapiens) (UniProt P19883); assay: FST protein binding to printed compounds – biochemical, small-molecule microarray, 635/667 nm fluorescence, primary screen (AID 1132); settings: 635 nm fluorescence, higher = more signal
# Chain of Follistatin (Homo sapiens) (P19883 whole entry, looked up): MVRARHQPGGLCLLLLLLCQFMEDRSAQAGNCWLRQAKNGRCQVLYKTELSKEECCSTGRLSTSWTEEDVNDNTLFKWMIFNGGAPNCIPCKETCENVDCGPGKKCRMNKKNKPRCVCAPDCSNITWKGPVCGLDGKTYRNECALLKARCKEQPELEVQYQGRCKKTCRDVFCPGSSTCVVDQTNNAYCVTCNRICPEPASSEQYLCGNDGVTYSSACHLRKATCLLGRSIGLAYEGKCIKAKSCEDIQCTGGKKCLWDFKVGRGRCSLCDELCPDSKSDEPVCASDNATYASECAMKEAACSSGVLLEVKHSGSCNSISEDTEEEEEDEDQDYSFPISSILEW
# [6] = target: Fibroblast growth factor 2 (Homo sapiens) (UniProt P09038); assay: basic fibroblast growth factor binding to printed compounds – biochemical, small-molecule microarray, 635/667 nm fluorescence, primary screen (AID 1133); settings: FGF2, fluorescence 635/667, higher = more signal
# Chain of Fibroblast growth factor 2 (Homo sapiens) (P09038 whole entry, looked up): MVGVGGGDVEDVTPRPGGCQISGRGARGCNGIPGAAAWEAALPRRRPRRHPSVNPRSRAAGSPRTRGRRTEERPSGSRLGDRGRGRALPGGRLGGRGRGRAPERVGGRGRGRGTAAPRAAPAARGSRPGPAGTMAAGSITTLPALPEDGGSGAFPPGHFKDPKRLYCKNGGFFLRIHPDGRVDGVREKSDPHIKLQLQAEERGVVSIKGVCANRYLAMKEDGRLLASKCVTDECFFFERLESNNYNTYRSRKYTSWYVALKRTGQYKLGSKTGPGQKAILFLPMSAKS
# [7] = JC-1 mitochondrial potential readout, lung cancer cells – cell-based, A549, JC-1 fluorescence, basal, 24 h, 100 nL, profiling panel (AID 1138); settings: higher = more signal;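 note: A549 lung adenocarcinoma cells under basal conditions with no added stimulus; test concentration not given here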
# Lefty1 = Lefty1 protein binding to printed compounds – biochemical, small-molecule microarray, 635/667 nm fluorescence, primary screen (AID 1139); settings: fluorescence 635/667, higher = more signal
# [8] = tested on: wheat germ agglutinin (Triticum aestivum), Alexa647-labelled; assay: Alexa647-WGA lectin binding to printed small molecules – biochemical, small-molecule microarray, 635/667 nm fluorescence, artefact control for SMM control-protein annotation, profiling panel (AID 1140); settings: WGA-A647 binding, 635 nm fluorescence, higher = more signal;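 note: score merges 667 nm feature emission with signal to noise over triplicate slides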
# [9] = target: Luciferin 4-monooxygenase (Photinus pyralis) (UniProt P08659); assay: inhibition of purified Photinus pyralis luciferase – biochemical, luminescence, purified enzyme, 2006 set, primary screen (AID 1141); settings: purified firefly luciferase, SteadyGlo luminescence, 30 min; higher = more signal, called active from +8 up or from −8 down;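 note: cell-free assay with purified firefly luciferase at 100 ng per well in PBS; test concentration not given here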
# Chain of Luciferin 4-monooxygenase (Photinus pyralis) (P08659 whole entry, looked up): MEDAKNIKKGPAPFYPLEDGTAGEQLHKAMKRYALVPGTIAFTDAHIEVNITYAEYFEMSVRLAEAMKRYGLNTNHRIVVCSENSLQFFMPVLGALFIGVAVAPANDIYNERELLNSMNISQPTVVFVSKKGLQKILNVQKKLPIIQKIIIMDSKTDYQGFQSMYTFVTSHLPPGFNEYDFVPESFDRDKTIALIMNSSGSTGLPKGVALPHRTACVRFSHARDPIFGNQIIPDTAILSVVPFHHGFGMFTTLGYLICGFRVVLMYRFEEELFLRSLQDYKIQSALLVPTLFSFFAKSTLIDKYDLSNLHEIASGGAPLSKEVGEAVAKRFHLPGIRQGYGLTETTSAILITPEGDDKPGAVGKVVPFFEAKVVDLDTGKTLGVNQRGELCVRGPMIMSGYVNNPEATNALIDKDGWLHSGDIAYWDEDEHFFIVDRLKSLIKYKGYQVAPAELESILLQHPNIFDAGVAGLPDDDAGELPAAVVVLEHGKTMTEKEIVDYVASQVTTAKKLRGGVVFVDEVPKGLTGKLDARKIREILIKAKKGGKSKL
SMILES,composite z-score [1],composite z-score [2],composite z-score [3],composite z-score [4],composite z-score [5],composite z-score [6],z-score [7],composite z-score (Lefty1),composite z-score [8],z-score [9]
COc1ccc(C(O)C2C=CC3C(=O)NC(=O)C3N2Nc2ccccn2)cc1 (stereo not given),0.246,0.178,-0.235,0.055,0.198,0.338,-0.0269,0.513,0.899,-1.99 (inactive)
NCCCCCNC(=O)[C@@H]1C[C@@H]2C(=O)N[C@@H](Cc3ccccc3)C(=O)N2[C@@H]1c1cccc(OCCO)c1,1.63,-0.074,0.123,0.968,0.574,0.635,-0.505,0.325,1.12,-0.435 (inactive)
O=C1NCC(=O)N2[C@@H]1C[C@@H](C(=O)O)[C@H]2c1cccc(OCCO)c1,1.85,1.34,4.87,0.654,1.52,1.5,0.221,1.84,1.45,-0.707 (inactive)
COc1ccc([Si](C)(C)[C@H]2[C@H](CCn3cc([C@H](O)c4ccccc4)nn3)O[C@@]3(C(=O)N(Cc4cccc(N5CCOC5=O)c4)c4ccccc43)[C@@H]2C)cc1,0.0694,0.679,0.0871,0.401,1.28,0.669,0.711,0.892,0.22,0.387 (inactive)
COC(=O)[C@@]1(Cc2ccc(F)cc2)[C@H]2c3cc(C(=O)N(C)C)n(Cc4ccc(S(C)(=O)=O)cc4)c3C[C@H]2CN1C(=O)c1ccccc1,0.904,0.941,1.16,1.01,0.158,0.0722,0.521,-0.224,0.766,0.202 (inactive)
COCC(=C=CC[C@@H](O)c1ccccc1OCCO)C[C@@H](O)c1cc(Cl)cc(Cl)c1O,0.819,1.23,0.14,0.867,1.24,1.21,-0.41,0.666,0.289,-1.02 (inactive)
COCCOC(=O)N1C(=O)[C@@]2(c3cc(C#CC4=CCCCC4)ccc31)[C@H](C(=O)Nc1nc3ccccc3s1)[C@H]1C(=O)O[C@H](c3ccccc3)[C@H](c3ccccc3)N1[C@@H]2c1ccccc1OCCO,0.772,1.19,2.14,0.766,1.38,0.946,-2.18,1.21,0.845,-1.88 (inactive)
CCOC1=C2C(CN(S(=O)(=O)c3ccc(C)cc3)C2c2ccc(C)cc2)C2C(=O)N(c3ccccc3)C(=O)C2C1 (stereo not given),0.727,1.15,0.553,0.783,0.475,0.301,-0.368,0.535,0.4,1.09 (inactive)
COc1ccc(C(=O)Nc2ccc(CN3C(=O)[C@@]4(O[C@@H](CCO)[C@H]([Si](C)(C)c5ccc(OC)cc5)[C@H]4C)c4ccccc43)cc2)cc1,1.42,0.97,-0.0228,0.673,1.37,1.55,-1.49,1.45,0.559,-0.555 (inactive)
CN(C)C(=O)[C@@]1(Cc2ccccc2CN=[N+]=[N-])N=C(c2ccc(OCCCO)cc2)O[C@H]1c1ccccc1,2.77,1.18,0.995,0.941,0.761,1.34,0.0462,-0.169,0.751,0.27 (inactive)
O=C1C[C@]2(c3ccc([N+](=O)[O-])cc3)C(=O)N(CCN3CCOCC3)c3cc(CO)ccc3[C@H]2N1C1CCCCC1,-0.106,-1.24,-0.617,0.975,-0.414,0.189,0.631,-0.599,0.409,-0.648 (inactive)
O=C1[C@H]2C=C(Br)[C@H](C[C@@H]2OCCCCO)[C@@]12CO2,-0.0684,-0.123,-0.14,-0.0973,0.324,0.108,0.137,0.17,0.0889,0.469 (inactive)
C=C(COC)/C(=C/C[C@H](OC(=O)c1ccncc1)c1ccc(OCCO)cc1)c1cnc2ccccc2c1,1.96,1.2,0.111,0.967,1.38,1.02,-0.0174,1.33,1.47,-1.34 (inactive)
O=C1NC(=O)C2C1C=CC(C(O)c1cccc3ccccc13)N2Nc1ccccn1 (stereo not given),1.97,0.158,0.132,-0.207,0.169,0.11,1.55,-0.34,0.0591,0.135 (inactive)
COC(=O)C(CC#Cc1ccc2c(c1)[C@]1(C(=O)N2)[C@H](c2ccc(O)cc2)N2[C@H](c3ccccc3)[C@H](c3ccccc3)OC(=O)[C@H]2[C@@H]1C(=O)Nc1nc2ccccc2s1)C(=O)OC,1.8,1.22,0.833,0.96,1.1,1.22,-1.7,1.23,0.471,-1.63 (inactive)
OC([C@@H]1CC(c2ccccc2)=NO1)[C@H]1CC(c2ccccc2)=NO1 (stereo not given in full),0.176,-0.236,-0.141,0.0985,0.0914,0.128,-0.0913,0.484,-0.259,-1.46 (inactive)

SMILES,composite z-score [1],composite z-score [2],composite z-score [3],composite z-score [4],composite z-score [5],composite z-score [6],z-score [7],composite z-score (Lefty1),composite z-score [8],z-score [9]
COC(=O)[C@@]1(Cc2ccc(OC)cc2)[C@H]2c3cc(C(=O)N4CCCC4)n(Cc4ccsc4Br)c3C[C@H]2CN1C(=O)c1ccccc1,0.198,1.12,0.565,-0.152,0.073,-0.88,-0.404,-0.402,0.604,-0.777 (inactive)
C=CCN1C(=O)[C@@]2(O[C@@H](CCO)[C@H]([Si](C)(C)c3ccc(OC)cc3)[C@H]2C)c2cc(NC(=O)c3ccc(OC)cc3)ccc21,0.919,0.563,-0.0376,0.259,1.38,1.2,2.81,0.763,0.458,-1.26 (inactive)
CCOC(=O)C[C@H]1[C@H](OC(=O)c2ccc(C(=O)c3ccccc3)cc2)[C@@H](NC(=O)c2ccc(-c3ccccc3)cc2)c2cc(OCCCO)ccc2N1C(=O)c1ccccc1,0.256,0.87,0.644,0.803,0.559,0.59,-0.187,0.712,0.131,-0.265 (inactive)
COCCn1c(C(=O)N2CCCC2)cc2c1C[C@H]1CN(C(=O)c3ccccc3)[C@@](Cc3ccc(F)cc3)(C(=O)OC)[C@@H]21,0.346,1.27,1.61,1.02,0.35,-0.703,-0.328,0.108,0.845,3.4 (inactive)
C=CCOC(=O)[C@H]1[C@@H]2C(=O)O[C@@H](c3ccccc3)[C@@H](c3ccccc3)N2[C@@H](c2ccc(OCCOC(=O)[C@H]3C[C@H]4C(=O)N5CCC[C@H]5C(=O)N4[C@H]3c3ccc(O)cc3)cc2)[C@]12C(=O)Nc1ccccc12,0.442,1.26,1.13,0.598,1.39,1.96,-1.42,1.42,0.0976,-0.205 (inactive)
COCCOC(=O)N1C(=O)[C@@]2(c3cc(C#CC4=CCCCC4)ccc31)[C@H](C(N)=O)[C@H]1C(=O)O[C@H](c3ccccc3)[C@H](c3ccccc3)N1[C@@H]2c1ccc(OCCO)cc1,2.26,1.21,0.797,0.938,0.371,0.925,-1.65,0.517,0.773,-1.8 (inactive)
O=C1O[C@H](c2ccccc2)[C@H](c2ccccc2)N2[C@H]1[C@@H](C(=O)N1CCN(c3ncccn3)CC1)[C@]1(C(=O)Nc3ccc(C#CC4=CCCCC4)cc31)[C@H]2c1ccc(O)cc1,0.896,1.21,0.0908,0.756,0.792,0.357,-0.48,0.497,0.605,-0.0055 (inactive)
C=CCOC(=O)[C@H]1[C@@H]2C(=O)O[C@@H](c3ccccc3)[C@@H](c3ccccc3)N2[C@@H](c2ccc(OCCOC(=O)[C@@H]3C[C@@H]4C(=O)N5CCC[C@H]5C(=O)N4[C@@H]3c3cccc(OCCO)c3)cc2)[C@]12C(=O)Nc1ccccc12,2.53,1.19,0.701,0.686,1.3,1.51,-1.5,1.14,0.847,-0.187 (inactive)
CCCCC(O)C1C=CC2C(=O)N(c3ccccc3)C(=O)C2N1Nc1ccccc1F (stereo not given),1.35,1.11,0.527,0.924,0.347,-0.563,0.354,-0.0785,1.2,0.247 (inactive)
CN1C(=O)C2C=CC(C(O)c3ccccc3)N(Nc3ccccc3)C2C1=O (stereo not given),0.75,0.717,0.61,-0.022,-1.07,-1.39,-0.419,-0.279,0.537,-0.315 (inactive)
COC(=O)[C@@]1(Cc2ccc(OC)cc2)[C@H]2c3cc(C(=O)N4CCCC4)n(Cc4ccccc4)c3C[C@H]2CN1C(=O)c1ccccc1,3,1.25,1.32,1,0.506,-0.368,0.581,-0.292,1.1,2.01 (inactive)
COc1cc2c(cc1OC)CN(C(=O)[C@H]1[C@@H]3C(=O)O[C@@H](c4ccccc4)[C@@H](c4ccccc4)N3[C@@H](c3ccc(O)cc3)[C@]13C(=O)Nc1ccc(C#CC4=CCCCC4)cc13)CC2,2.11,1.19,-0.0164,0.666,1.22,0.86,0.0961,1.2,1.12,-1.1 (inactive)
CN1C(=O)C2C=CC(C(O)c3ccc(I)cc3)N(N3CCCCC3)C2C1=O (stereo not given),1.09,1.21,0.578,0.924,1.24,-0.148,0.158,0.459,1.2,-1.05 (inactive)
CCCCN1CC=CC23O[C@@H]4/C=C\CCC(C)OC(=O)C4[C@H]2C(=O)N(CCCCCO)[C@@H]3C1=O (stereo not given in full),-0.383,-0.69,-0.883,-0.773,-1.13,-0.781,-0.175,-0.234,-0.245,0.762 (inactive)
COC(=O)[C@@]1(Cc2ccc(F)cc2)[C@H]2c3cc(C(=O)N4CCCC4)n(Cc4cc(C)n(C)n4)c3C[C@H]2CN1C(=O)c1ccccc1,1.85,1.26,1.03,1.01,0.392,-0.47,0.0507,-0.847,0.628,0.609 (inactive)
CC1(C)[C@@H]2CC(C(O)C3C=CC4C(=O)N(c5ccccc5)C(=O)C4N3Nc3ccccc3)=C[C@H]1C2 (stereo not given in full),-0.21,0.598,1.13,0.153,0.955,0.329,1.01,-0.409,0.241,0.486 (inactive)
